Laboratory results: PubChem BioAssay AID1851 (National Center for Advancing Translational Sciences (NCATS), 2009)
Values joined by “and” are separate entries in the source; they are usually repeats but may differ in a detail not shown here. Equal values may be shown once. Screen size: about 16,000 compounds; about 4,000 (25%) were called active. Inconclusive results (about 26%) are left out. The call rests on the fitted dose curve; in most records, active means well fitted curve in the direction sought with a large enough effect; inconclusive means small, poorly fitted or top-dose-only effect, or effect the other way; inactive means no such curve, though single readings can be large or run the other way. The list is a sample of the results. A structure can be active in one record and inactive in another.

These compounds were tested against Cytochrome P450 2C9 (Homo sapiens) (UniProt P11712) (assay: Cytochrome panel assay with activity outcomes). Conditions: recombinant CYP, pro-luciferin dealkylation, luminescence, p450-cyp2c9; series mostly up to 57.1 µM; activity, negative = inhibition: at the top concentration.
On the % scale 0 is the no-effect control and ±100 the full control effect.

Sequence of Cytochrome P450 2C9 (Homo sapiens) (P11712 whole entry, looked up): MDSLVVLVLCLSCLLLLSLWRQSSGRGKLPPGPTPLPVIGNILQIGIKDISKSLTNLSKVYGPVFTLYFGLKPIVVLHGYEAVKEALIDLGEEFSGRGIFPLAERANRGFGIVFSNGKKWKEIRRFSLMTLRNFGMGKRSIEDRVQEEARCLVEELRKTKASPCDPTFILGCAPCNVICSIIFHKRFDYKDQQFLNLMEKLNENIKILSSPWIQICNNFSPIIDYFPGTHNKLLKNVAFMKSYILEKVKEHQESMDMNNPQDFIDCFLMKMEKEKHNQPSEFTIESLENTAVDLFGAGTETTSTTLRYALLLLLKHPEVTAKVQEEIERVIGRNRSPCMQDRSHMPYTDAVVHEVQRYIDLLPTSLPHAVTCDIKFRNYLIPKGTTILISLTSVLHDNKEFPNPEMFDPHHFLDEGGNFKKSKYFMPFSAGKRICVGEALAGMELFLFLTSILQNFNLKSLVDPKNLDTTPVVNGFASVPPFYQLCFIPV

SMILES | activity, negative = inhibition | AC50
CCCN(CCC)[C@@H]1CCc2c(OC)cccc2[C@@H]1C | -6.07% (inactive) | 
O=S(=O)(O)/C(=C\c1ccccc1)c1ccccc1 (tested in a mixture with another compound) | -14.8% [at 11.4 µM] (inactive) | 
CN(C)CCCc1c[nH]c2ccccc12 | -1.95% [at 11.4 µM] (inactive) | 
CCOc1ccc(C2C(C#N)=C(N)Oc3c2c(=O)oc2ccccc32)cc1 (stereo not drawn) |  | 22.4 nM (active)
NCCc1c[nH]c2ccccc12 | inactive | 
NC(=NCCc1ccc(I)cc1)SCCCc1cnc[nH]1 | -14.5% (inactive) | 
O=C(c1ccccc1F)c1cn(CC(=O)N2CCOCC2)c2ccccc12 |  | 11200 nM (active)
CC[C@@H]1CN2CCc3cc(OC)c(OC)cc3[C@H]2C[C@@H]1C[C@@H]1NCCc2cc(O)c(OC)cc21 | 15.7% [at 25.6 µM] (inactive) | 
N#CCCN | -12.2% (inactive) | 
COc1ccccc1CN1CCCC2(CCN(C(=O)Oc3ccccc3)CC2)C1 | 2.58% (inactive) | 
O=C1Nc2ccc(I)cc2/C1=C/c1cc(Br)c(O)c(Br)c1 |  | 12600 nM (active)
CC(C)C(=O)CP(=O)(O)O | 13.2% [at 11.4 µM] (inactive) | 
CC(C)NC(=O)N1CCC2(CC1)CCN(C(=O)Oc1ccccc1)CC2 | 12% (inactive) | 
CN(C)CCC(=O)[C@@]1(O)CC[C@H]2[C@H]3CC=C4C[C@@H](O)CC[C@]4(C)[C@H]3CC[C@]21C |  | 2510 nM (active)
c1ccc2c(c1)-c1ccccc1C2N1CC2CCC(CC2)C1 | -14.3% [at 11.4 µM] (inactive) | 
CCC[C@@](C)(COC(N)=O)COC(=O)NC(C)C | -11.5% [at 25.6 µM] (inactive) | 
CCC(CC)C(=O)NC1CCSC1=O (stereo not drawn) | -18.2% (inactive) | 
c1ccc2c(c1)OC[C@@H](C1=NCCN1)O2 |  | inactive and 31.6 µM (active)
CN1C(=O)COc2c(C(=O)N[C@@H]3CN4CCC3CC4)cc(Cl)cc21 | inactive | 
O=C(O)CN1CCN(CC(=O)O)CC(=O)[O][Hg][O]C(=O)C1 |  | 1260 nM (active)
N#CCCCC[N+]12CN3CN(CN(C3)C1)C2 | 6.4% [at 11.4 µM] (inactive) | 
CC(=O)OCC1=C(C(=O)O)N2C(=O)[C@@H](N)[C@@H]2SC1 | 13% [at 25.6 µM] (inactive) | 
CN1CCC(c2c[nH]c3ccc(O)cc23)CC1 | -23.6% (inactive) | 
O=C(Oc1ccccc1)N1CCC2(CCCN(Cc3ccccc3)C2)CC1 | -8.8% (inactive) | 
C/C(O)=C(/C#N)C(=O)Nc1cc(Br)ccc1Br | 15.6% (inactive) | 
NC(N)=NS(=O)(=O)c1ccc(N)cc1 | 8.95% [at 25.6 µM] (inactive) | 
C[C@]12CC[C@@H]3C(=CCc4cc(O)ccc43)[C@@H]1CCC2=O | -19.8% [at 25.6 µM] (inactive) | 
CCCN(CCC)[C@H]1CCc2c(F)ccc(O)c2C1 | inactive | 
